Screening results as filed in PubChem BioAssay.
Hits are enriched below; roughly 10% of the tested compounds scored in any of these assays.
BAZ2B block – blocks human BAZ2B. AlphaScreen BAZ2B-H3K14Ac peptide displacement. Q9UIF8. Potency, µM (highest dose often 114 µM), inactives show at the highest dose activity change, negative = inhibition, actives largely listed as inhibitors. actives 4.4% (n = 360,000). AID 504333; note: potency is the fitted concentration of half-maximal effect; % is set by controls: 0 for no effect and ±100 for the full control effect; nearly all actives have a fitted effect of over 60% in size
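AlphaScreen luminescence quantifies BAZ2B engagement of H3K14Ac peptide; the protein and biotinylated peptide are both at 50 nM final, buffer PBS pH 7.4 with 0.01% Tween-20, all steps at room temperature.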
Six1-Eya2 inh – blocks human Six1 binding to Eya2; Q15475+O00167; AlphaScreen GST-Six1/His-Eya2 binding, biochemical; hits give low values; activity change, % (concentration not given with the values); actives 0.56% (n = 360,000); AID 651725; in the data active = activity change below about -65%; inconclusive = mostly about -30% to -63%; note: % is set by controls: 0 for no effect and ±100 for the full control effect
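Compounds are tested against tagged Six1 and Eya2 proteins bridged by glutathione donor and nickel acceptor beads; after a one-hour incubation at 37 °C without light, AlphaScreen emission is recorded.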
HP1b binding inh – HP1-beta chromodomain-methylated histone interaction inhibition; AlphaScreen HP1-beta / biotin-H3K9me3 peptide binding; actives 0.56% (n = 390,000); P83916; Potency, µM (series often up to 114 µM), for inactives: at the top dose activity change, negative = inhibition, actives largely listed as inhibitors; note: potency is the fitted concentration of half-maximal effect; nearly all actives have a fitted effect of over 70% in size
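AlphaScreen: HP1-beta (50 nM) preformed 30 min with biotin-H3(1-18)K9me3 peptide (50 nM) in PBS pH 7.4, 0.01% Tween-20. Compound added for 30 min at RT, then streptavidin donor/nickel chelate acceptor beads (10 ug/mL) for 30 min.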
CtBP-E1A blk – inhibitors of CtBP/E1A interaction; AlphaScreen GST-E1A/His-CtBP binding, 1536-well; hits give low values; activity change, % (no concentration beside the values); actives 0.49% (n = 340,000); AID 651724; in the data active = activity change below about -65%; inconclusive = mostly about -30% to -63%; note: % is set by controls: 0 for no effect and ±100 for the full control effect
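Homogeneous bead-based format: GST-tagged E1A captured on glutathione donor beads, His-tagged CtBP on nickel acceptor beads; compounds precede bead addition by 2 h at 37 °C.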
G9a block – blocks human histone lysine methyltransferase G9a; Potency, µM (titrated, usually from 102 µM), inactives show at the top dose activity, negative = inhibition, actives largely listed as inhibitors; G9a H3K9 monomethylation, AlphaScreen, 2 h; AID 504332; actives 8.8% (n = 350,000); Q96KQ7; note: potency is the fitted concentration of half-maximal effect; % is set by controls: 0 for no effect and ±100 for the full control effect; nearly all actives have a fitted effect of over 75% in size
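AlphaScreen read-out: biotin-H3K9 peptide (500 nM) methylation by 20 nM enzyme with 20 uM SAM, 2 h at room temperature after 15 min compound preincubation; anti-monomethyl H3K9 antibody plus donor/acceptor beads, 10 min dark.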
JMJD2A Tudor – inhibitors of human JMJD2A Tudor domain; actives 4.4% (n = 390,000); AID 504339; AlphaScreen JMJD2A-Tudor / H3K4me3 peptide binding; Potency, µM (top dose mostly 114 µM), inactives show top-dose activity change, negative = inhibition, most hits filed as inhibitors; note: potency is the fitted concentration of half-maximal effect; % is set by controls: 0 for no effect and ±100 for the full control effect; nearly all actives have a fitted effect of over 50% in size
Target sequence (O75164 whole entry, looked up, the tested form may be a part): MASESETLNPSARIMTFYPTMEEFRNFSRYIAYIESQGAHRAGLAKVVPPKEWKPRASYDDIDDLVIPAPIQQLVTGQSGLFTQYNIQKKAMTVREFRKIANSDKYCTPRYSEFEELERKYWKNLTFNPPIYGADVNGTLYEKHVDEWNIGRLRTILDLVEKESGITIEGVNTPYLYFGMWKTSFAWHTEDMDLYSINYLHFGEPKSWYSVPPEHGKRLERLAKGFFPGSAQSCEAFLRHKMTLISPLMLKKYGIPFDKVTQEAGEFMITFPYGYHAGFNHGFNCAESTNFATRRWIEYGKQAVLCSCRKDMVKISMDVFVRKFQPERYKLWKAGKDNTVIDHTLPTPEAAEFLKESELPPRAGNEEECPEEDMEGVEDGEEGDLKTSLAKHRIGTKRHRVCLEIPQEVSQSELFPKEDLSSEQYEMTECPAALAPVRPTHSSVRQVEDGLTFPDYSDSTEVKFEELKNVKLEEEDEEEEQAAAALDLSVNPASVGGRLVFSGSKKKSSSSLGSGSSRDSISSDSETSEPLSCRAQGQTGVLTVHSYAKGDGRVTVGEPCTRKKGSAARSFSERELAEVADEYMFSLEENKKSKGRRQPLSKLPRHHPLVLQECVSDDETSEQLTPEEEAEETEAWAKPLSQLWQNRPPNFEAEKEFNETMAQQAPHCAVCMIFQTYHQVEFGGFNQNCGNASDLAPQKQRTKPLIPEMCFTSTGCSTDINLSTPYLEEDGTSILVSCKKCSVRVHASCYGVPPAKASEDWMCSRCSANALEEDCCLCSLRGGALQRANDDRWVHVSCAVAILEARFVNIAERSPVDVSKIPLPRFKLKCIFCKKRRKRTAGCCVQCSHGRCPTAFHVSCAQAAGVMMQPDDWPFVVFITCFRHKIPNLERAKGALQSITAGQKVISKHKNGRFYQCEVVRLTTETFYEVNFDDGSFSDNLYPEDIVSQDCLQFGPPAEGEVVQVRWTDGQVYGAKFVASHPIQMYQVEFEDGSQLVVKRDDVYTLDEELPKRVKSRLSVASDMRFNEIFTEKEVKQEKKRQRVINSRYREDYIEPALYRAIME
The depositor's hits bear a star; ? = inconclusive; . = not tested or not shown; [ ] = remark or other dose. Unless noted, calls come from the whole dose curve; as a rule, active = well fitted inhibition curve with a large enough effect; inconclusive = small, poorly fitted or top-dose-only effect; inactive = no such curve, though single readings can be large or run the other way.

SMILES | BAZ2B block | Six1-Eya2 inh | HP1b binding inh | CtBP-E1A blk | G9a block | JMJD2A Tudor
CCC(CO)Oc1cc(NCc2cccc(Cl)c2)c2ncn(C(C)C)c2c1 (stereo not given) | . | -14.9 | ? | ? | . | 25.1µM*
CCOC(=O)C1=C(CSc2nc(-c3ccccc3)ccc2C#N)OC(N)=C(C#N)C1c1ccccc1 (stereo not given) | -2.1% | -13.4 | 38.8% | -2.1 | ? | -11.7%
Cc1cccc2cc3c(N)c(C(=O)N4CCOCC4)sc3nc12 | -38.2%[57.1 µM] | 5.7 | 24.5% | -13.1 | ? | ?
CCN1CCCC1CNC(=O)c1ccc(Sc2ccccc2Cl)c([N+](=O)[O-])c1 (stereo not given) | 28.2µM* | 7.0 | -20.5% | 10.3 | 8.7%[59 µM] | ?
COc1ccc(C(=S)Nc2ccc(C)cc2)cc1 | -4.1% | 0.0 | ? | -5.8 | 10µM* | -24.8%
CCC(CN(C)C)Oc1cc(NCc2ccccc2)c2ncn(C(C)C)c2c1 (stereo not given) | . | -7.9 | 7.8% | -15.8 | . | 89.1µM*
Cc1sc2ncnc(N3CCC(C(=O)Nc4ccc(Br)cc4Br)CC3)c2c1C | 7.1% | 2.7 | 11.8% | 3.1 | 39.8µM* | -13.6%
COc1ccccc1NS(=O)(=O)c1cc(NC(=O)c2cccnc2)ccc1N1CCCCC1 | . | -5.7 | -5.8%[57 µM] | -6.9 | . | ?
COc1ccc(-c2nc3ccccc3c(=O)n2Cc2ccccc2)cc1CNc1ccc(NC(C)=O)cc1 | . | . | . | . | . | 50.1µM*
O=C(NCCCN1CCOCC1)c1cc(-c2ccco2)nc2ccccc12 | . | -22.9 | -6.2% | -1.9 | . | 50.1µM*
CCOc1ccc(NC(=O)Cn2c(=O)n(-c3ccc(C)cc3)c(=O)c3cc(OC)c(OC)cc32)cc1 | 2.1% | . | 34.6% | . | 4.4%[59 µM] | -2.1%
Cc1cc(C(=O)COC(=O)C2=COCCO2)c(C)n1-c1cccc(F)c1 | ? | -16.5 | -16.9% | -14.9 | 56.2µM* | -34.4%
CCOC(=O)c1c(CC(C)C)csc1/N=C/C1C(=O)CCCC1=O | ? | 3.9 | 0.1% | 3.0 | 50.1µM* | -27.1%
CCOc1ccc(/C=C/C(=O)Oc2ccccc2)cc1 | -5.1% | 0.8 | 25.0% | -21.6 | . | 0.0%
Cc1ccc2c(c1)NC(=O)C(CC(=O)Nc1ccccc1Cl)O2 (stereo not given) | 2.6% | . | 11.0% | . | -3.8%[59 µM] | -13.1%
C=CCNC(=O)COC(=O)c1ccc(Cl)c(S(=O)(=O)N(Cc2ccccc2)c2ccccc2)c1 | 2.7% | -1.8 | 35.1% | 0.3 | 31.6µM* | -22.7%
Cc1ccc2nc(N(CCCN(C)C)C(=O)c3ccc4ncsc4c3)sc2c1 | ? | -10.2 | 6.8% | -9.7 | 14.1µM* | 39.8µM*
COc1cc([N+](=O)[O-])ccc1N1C(=O)C2C3C=CC(C4CC34)C2C1=O (stereo not given) | -27.4% | -3.2 | 19.6% | 20.9 | 39.8µM* | -12.2%[57.1 µM]
Cc1cccc(C(=O)n2c(=S)nc3ccccn32)c1 | 1.2% | -0.6 | -45.4% | -1.8 | 2.24µM* | -16.4%
Cc1oc2ccc(O)c(CN(C)Cc3ccccc3)c2c1C(=O)Nc1ccccc1 | -26.3% | . | -0.7% | . | ? | -21.2%
COc1ccc([C@]23Cc4cc(C#N)ccc4C(O2)c2c(cc(C)n(-c4ccccc4)c2=O)O3)cc1 | -8.6%[22.9 µM] | . | . | . | 25.8%[2.33 µM] | .
CCC1CN(C(=O)Nc2ccc(C)c(F)c2)c2ccccc2S1 (stereo not given) | -0.4% | . | 65.8% | . | -4.6%[59 µM] | -20.5%
CCCOc1ccc(C(=O)Nc2ccccc2[N+](=O)[O-])cc1 | . | ? | ? | ? | . | 56.2µM*
N=c1c2c(ncn1-c1ccccc1)Oc1ccc3ccccc3c1C2c1ccc2c(c1)OCO2 (stereo not given) | . | . | . | . | . | 44.7µM*
CCOC(=O)CN(Cc1cc(OC)cc(N(C)C)c1OC)C(=O)C1CC(CO[Si](C)(C)C(C)(C)C)=CN1C(=O)OC(C)(C)C (stereo not given) | . | . | -15.6% | . | . | ?
SMILES | BAZ2B block | Six1-Eya2 inh | HP1b binding inh | CtBP-E1A blk | G9a block | JMJD2A Tudor
O=C(CNCC1CCCO1)N1CCN(S(=O)(=O)c2ccc3ccccc3c2)CC1 (stereo not given) | 56.2µM* | -2.0 | -34.6% | 0.2 | ? | 7.94µM*
O=C(O)c1ccc2c(c1)C(=O)/C(=C\c1ccco1)C2=O | 35.5µM* | ? | ? | -8.0 | 8.91µM* | 25.1µM*
Oc1ccc(-c2nc(-c3ccccc3)c(-c3ccc(Br)cc3)[nH]2)cc1 | ? | . | -11.9% | . | -10.4%[59 µM] | ?
S=C(NNc1ccnc2cc(Cl)ccc12)Nc1ccccc1Cl | ? | -28.0 | ? | -16.1 | 11.2µM* | 56.2µM*
CCn1c(=O)cc(SCC(=O)N2CCN(C(=O)c3ccco3)CC2)c2ccccc21 | -9.7% | -7.5 | 28.0% | -11.0 | -38.5% | -8.2%
COc1ccc(NC(=O)c2cc(-c3ccco3)nc3ccccc23)cc1S(=O)(=O)N1CCOCC1 | 44.7µM* | -20.8 | ? | -6.0 | . | ?
Oc1ccc(/C(Cc2ccc3ccccc3n2)=N\Nc2ccccc2)c(O)c1 | ? | -15.9 | 70.8µM* | -13.2 | 7.94µM* | 50.1µM*
CC1CCN(C(=S)NC(=O)c2ccco2)CC1 | ? | 6.1 | 23.3% | 5.8 | . | -20.0%
O=C(Cc1cccs1)NC1CC(=O)N(c2ccccc2)C1 (stereo not given) | 2.3% | . | 18.5% | . | -5.8%[59 µM] | 2.9%
Cc1nnc(NC(=O)CSc2nccn2Cc2ccc(Cl)cc2)s1 | -23.6% | . | 34.9%[57 µM] | . | 6.1%[59 µM] | -12.7%
COc1ccc(NC(=O)Nc2sc(NS(=O)(=O)c3ccccc3)nc2C)cc1 | -33.8% | -7.8 | -18.4% | 57.8 | 50.1µM* | -23.9%
CCOc1ccc(CNC(=O)Cn2c(=O)c3cccn3c3ccc(F)cc32)cc1 | ? | . | 24.6% | . | -11.0%[59 µM] | -5.9%
CC(CCc1ccccc1)NC(=O)CN1CCN(c2ccc(O)cc2)CC1 (stereo not given) | ? | -5.3 | 89.1µM* | -7.6 | 7.94µM* | 44.7µM*
C=CCOc1ccc(/C=C2\C(=N)N3N=C(S(=O)(=O)CC)SC3=NC2=O)cc1OC | ? | -1.5 | 10.6% | 0.6 | 2.4%[59 µM] | -12.1%
COc1ccc(C(=O)COC(=O)c2ccccn2)cc1OC | ? | -16.0 | 23.6% | ? | ? | -24.5%
COc1ccc(CC(=O)OCC(=O)Nc2cc(S(=O)(=O)N3CCOCC3)ccc2N2CCCC2)cc1 | 1.0% | -8.6 | -3.3% | 0.0 | 39.8µM* | -11.1%
CCOC(=O)C1CCCN(Cc2nc3ccc([N+](=O)[O-])cc3c(=O)n2-c2ccc(OC)cc2OC)C1 (stereo not given) | -37.0% | -6.5 | -7.2% | -0.6 | 39.8µM* | ?
O=C1c2oc3ccccc3c(=O)c2C(c2cccc(O)c2)N1Cc1ccc(F)cc1 (stereo not given) | 2.6%[57.1 µM] | . | 21.9% | . | -36.3%[59 µM] | -22.0%
COc1ccc(-c2nnc(SCC(=O)Nc3ccc(F)cc3)s2)cc1 | 3.1% | . | 25.1%[57 µM] | . | -0.2%[59 µM] | 10.6%
